Assay results: the supplement of paper PMC10849652
Of roughly 8,800 targets only a part is listed; those with a hit were picked by preference. About 0.5% of all pairs of compound and target were hits.

How the values were obtained:
Assay in all cases: log2 fold change, soluble protein after heating vs DMSO (PISA); higher = thermal stabilisation; K562 lysate, 10 uM; active = over 0.2 and 3.5 SD of the protein, either way, in both replicates (recomputed)
[1] = compound: C1=CC=C(C=C1)[C@H](COC2=CC3=C(C=C2)NC(=O)N3)NC(=O)C4=CC=CN(C4=O)CC5=CC(=C(C=C5)F)F
Outline: (§1)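 Log-two fold change in thermal stability relative to solvent controls is reported from duplicates. For each sample, crude K562 extract from dounce-homogenised pellets in PBS pH 7.4 with 1 mM MgCl2, at 1 mg/mL protein, was treated with 10 μM compound for 30 min. Aliquots heated for 3 min across 48°C-58°C were pooled, brought to 0.5% NP-40 at 4°C and cleared at 21,000xg for 90 min. The supernatant was quantified by TMTpro 16plex LC-MS/MS with channel sums equalised.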

[2] = compound: CC1=C(SC2=C1C(=N[C@H](C3=NN=C(N32)C)CC(=O)N)C4=CC=C(C=C4)Cl)C
Outline: as §1

[3] = compound: CC1=C2C(=CC=C1)N=C(N(C2=O)C3=CC=CC=C3C)CN4C=NC5=C(N=CN=C54)N
Outline: as §1

[4] = compound: Cc1sc2c(c1C)C(c1ccc(Cl)cc1)=N[C@@H](CC(=O)OC(C)(C)C)c1nnc(C)n1-2
Outline: as §1

[5] = compound: c1ccc([C@@H]2C[C@H]2NC2CCNCC2)cc1
Outline: as §1

Measured: log2 fold change

NF1 (UniProt P21359)
inactive: [1] -0.03 | [2] -0.01 | [3] 0.03 | [4] -0.009 | [5] 0.016

NTMT1 (UniProt Q9BV86)
UniProt Q9BV86, sequence (Q9BV86 whole entry, looked up): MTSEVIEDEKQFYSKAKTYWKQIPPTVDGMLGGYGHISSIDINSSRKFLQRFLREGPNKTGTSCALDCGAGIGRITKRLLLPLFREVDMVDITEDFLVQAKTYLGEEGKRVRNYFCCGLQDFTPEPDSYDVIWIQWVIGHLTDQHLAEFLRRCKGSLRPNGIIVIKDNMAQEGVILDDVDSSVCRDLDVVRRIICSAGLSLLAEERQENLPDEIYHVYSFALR
inactive: [1] -0.01 | [2] -0.036 | [3] -0.019 | [4] 0.02 | [5] 0.098

NR3C1 isoform 3 (UniProt P04150)
UniProt P04150, sequence (P04150 whole entry, looked up): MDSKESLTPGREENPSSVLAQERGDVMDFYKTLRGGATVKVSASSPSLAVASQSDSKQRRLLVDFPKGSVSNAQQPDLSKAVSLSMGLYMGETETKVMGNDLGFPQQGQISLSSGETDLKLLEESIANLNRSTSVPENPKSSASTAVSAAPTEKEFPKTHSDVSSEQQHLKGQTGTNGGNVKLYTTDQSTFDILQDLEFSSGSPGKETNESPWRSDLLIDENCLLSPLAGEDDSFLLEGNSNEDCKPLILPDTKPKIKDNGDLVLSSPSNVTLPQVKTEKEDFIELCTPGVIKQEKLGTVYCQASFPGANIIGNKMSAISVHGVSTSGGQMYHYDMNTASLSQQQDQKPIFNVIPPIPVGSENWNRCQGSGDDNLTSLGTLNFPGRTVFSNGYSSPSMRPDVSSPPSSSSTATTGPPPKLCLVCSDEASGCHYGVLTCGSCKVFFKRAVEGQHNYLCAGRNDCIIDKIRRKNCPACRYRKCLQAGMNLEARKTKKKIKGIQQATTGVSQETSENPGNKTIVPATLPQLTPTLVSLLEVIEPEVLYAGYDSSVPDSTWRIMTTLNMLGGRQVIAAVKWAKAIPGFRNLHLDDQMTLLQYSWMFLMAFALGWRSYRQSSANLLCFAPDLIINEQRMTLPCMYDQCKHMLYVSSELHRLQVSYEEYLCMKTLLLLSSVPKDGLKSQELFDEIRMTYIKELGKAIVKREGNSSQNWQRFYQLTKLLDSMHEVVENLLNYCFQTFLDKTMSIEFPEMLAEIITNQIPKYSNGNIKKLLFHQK
inactive: [2] 0.034 | [3] -0.001 | [4] -0.035 | [5] 0.084
active: [1] 0.292

NCAPD2 (UniProt Q15021)
UniProt Q15021, sequence (Q15021 whole entry, looked up): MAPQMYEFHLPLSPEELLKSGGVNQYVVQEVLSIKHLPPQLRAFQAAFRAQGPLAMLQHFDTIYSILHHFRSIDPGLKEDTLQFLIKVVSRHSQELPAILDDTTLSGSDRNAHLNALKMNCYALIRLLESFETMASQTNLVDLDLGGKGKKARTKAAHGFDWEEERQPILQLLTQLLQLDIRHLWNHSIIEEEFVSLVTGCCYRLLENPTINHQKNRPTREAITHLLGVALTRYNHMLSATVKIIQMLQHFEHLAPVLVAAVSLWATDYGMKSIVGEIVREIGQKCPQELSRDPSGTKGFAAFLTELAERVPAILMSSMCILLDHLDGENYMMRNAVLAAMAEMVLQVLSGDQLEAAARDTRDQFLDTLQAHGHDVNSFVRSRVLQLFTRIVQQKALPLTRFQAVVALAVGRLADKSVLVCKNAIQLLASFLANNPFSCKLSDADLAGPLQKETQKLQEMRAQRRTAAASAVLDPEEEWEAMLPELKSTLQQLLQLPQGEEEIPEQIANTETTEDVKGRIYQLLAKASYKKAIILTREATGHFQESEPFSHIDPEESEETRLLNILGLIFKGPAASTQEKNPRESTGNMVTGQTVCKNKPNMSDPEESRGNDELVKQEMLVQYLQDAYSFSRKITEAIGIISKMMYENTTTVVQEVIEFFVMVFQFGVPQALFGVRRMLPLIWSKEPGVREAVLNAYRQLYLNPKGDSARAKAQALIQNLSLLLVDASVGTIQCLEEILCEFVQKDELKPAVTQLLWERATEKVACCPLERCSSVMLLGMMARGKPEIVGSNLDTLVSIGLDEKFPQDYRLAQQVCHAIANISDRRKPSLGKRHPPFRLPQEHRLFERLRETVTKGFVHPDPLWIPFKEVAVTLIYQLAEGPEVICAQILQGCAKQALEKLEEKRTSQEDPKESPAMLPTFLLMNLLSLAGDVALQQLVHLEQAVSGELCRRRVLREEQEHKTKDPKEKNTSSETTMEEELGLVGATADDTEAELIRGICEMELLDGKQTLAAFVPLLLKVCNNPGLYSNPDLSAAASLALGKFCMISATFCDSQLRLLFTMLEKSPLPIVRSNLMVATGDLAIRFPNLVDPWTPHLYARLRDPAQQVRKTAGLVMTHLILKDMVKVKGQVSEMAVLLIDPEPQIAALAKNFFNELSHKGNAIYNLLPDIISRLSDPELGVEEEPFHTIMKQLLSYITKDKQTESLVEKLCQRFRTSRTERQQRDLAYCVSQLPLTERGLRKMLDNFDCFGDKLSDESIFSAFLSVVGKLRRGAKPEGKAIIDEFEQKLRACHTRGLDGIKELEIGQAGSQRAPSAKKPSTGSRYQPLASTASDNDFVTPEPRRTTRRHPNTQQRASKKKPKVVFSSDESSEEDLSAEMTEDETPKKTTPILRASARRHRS
inactive: [1] -0.023 | [2] 0.028 | [3] 0.026 | [4] 0.008 | [5] 0.022

NBN (UniProt O60934)
inactive: [1] 0.074 | [2] 0.046 | [3] 0.003 | [4] -0.011 | [5] 0.059

NONO (UniProt Q15233)
UniProt Q15233, sequence (Q15233 whole entry, looked up): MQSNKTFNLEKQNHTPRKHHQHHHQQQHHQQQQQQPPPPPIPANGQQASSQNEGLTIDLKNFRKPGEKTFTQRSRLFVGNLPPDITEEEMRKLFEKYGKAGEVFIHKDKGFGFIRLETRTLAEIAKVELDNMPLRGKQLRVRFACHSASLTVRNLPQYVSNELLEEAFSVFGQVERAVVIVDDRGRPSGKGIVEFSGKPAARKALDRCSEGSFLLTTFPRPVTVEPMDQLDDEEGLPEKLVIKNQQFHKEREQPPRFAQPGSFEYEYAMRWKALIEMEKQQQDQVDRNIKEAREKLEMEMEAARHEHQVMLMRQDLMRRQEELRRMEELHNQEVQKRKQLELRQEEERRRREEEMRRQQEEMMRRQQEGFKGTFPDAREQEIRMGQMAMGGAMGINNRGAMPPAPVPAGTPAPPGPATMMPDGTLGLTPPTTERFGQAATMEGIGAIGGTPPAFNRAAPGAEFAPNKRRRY
inactive: [1] -0.047 | [2] 0.02 | [3] 0.015 | [4] 0.026 | [5] 0.074

NOSTRIN (UniProt Q8IVI9)
UniProt Q8IVI9, sequence (Q8IVI9 whole entry, looked up): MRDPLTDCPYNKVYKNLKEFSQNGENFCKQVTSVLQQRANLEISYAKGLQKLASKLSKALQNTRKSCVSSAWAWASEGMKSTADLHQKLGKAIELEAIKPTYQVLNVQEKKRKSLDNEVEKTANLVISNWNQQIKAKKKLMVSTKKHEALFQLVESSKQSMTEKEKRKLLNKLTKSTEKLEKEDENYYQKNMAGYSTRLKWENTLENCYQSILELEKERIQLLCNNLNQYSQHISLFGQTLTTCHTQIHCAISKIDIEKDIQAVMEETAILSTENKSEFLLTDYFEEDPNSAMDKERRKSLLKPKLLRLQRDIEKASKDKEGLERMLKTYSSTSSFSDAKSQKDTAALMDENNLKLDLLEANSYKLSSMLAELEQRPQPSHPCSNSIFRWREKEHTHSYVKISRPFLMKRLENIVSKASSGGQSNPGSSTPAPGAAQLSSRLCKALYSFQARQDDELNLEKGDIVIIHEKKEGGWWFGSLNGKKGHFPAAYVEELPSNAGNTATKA
inactive: [1] -0.061 | [2] 0.039 | [3] 0.017 | [4] -0.092 | [5] 0.017

PANK4 (UniProt Q9NVE7)
UniProt Q9NVE7, sequence (Q9NVE7 whole entry, looked up): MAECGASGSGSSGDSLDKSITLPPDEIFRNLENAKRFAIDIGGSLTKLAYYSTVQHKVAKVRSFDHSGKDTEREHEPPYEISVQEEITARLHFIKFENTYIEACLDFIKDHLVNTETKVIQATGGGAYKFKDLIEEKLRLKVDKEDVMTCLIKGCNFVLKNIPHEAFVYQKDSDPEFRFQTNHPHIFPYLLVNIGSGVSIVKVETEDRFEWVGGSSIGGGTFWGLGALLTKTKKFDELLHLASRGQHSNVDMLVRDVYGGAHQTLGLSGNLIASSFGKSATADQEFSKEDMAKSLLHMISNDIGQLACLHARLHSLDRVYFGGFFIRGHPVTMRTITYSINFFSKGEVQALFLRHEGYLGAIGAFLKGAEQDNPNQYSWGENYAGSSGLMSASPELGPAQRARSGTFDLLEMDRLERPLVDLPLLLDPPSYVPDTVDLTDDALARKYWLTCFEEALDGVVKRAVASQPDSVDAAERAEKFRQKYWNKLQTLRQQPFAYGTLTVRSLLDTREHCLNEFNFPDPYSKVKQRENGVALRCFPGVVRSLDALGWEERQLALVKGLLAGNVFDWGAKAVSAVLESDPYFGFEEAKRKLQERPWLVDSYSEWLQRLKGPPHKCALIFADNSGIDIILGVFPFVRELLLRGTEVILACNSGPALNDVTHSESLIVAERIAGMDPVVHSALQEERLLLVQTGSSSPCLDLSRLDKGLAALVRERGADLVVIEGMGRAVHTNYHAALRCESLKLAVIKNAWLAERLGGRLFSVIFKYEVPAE
inactive: [1] -0.009 | [2] -0.025 | [3] 0.026 | [4] 0.003 | [5] -0.013

OTC (UniProt P00480)
UniProt P00480, sequence (P00480 whole entry, looked up): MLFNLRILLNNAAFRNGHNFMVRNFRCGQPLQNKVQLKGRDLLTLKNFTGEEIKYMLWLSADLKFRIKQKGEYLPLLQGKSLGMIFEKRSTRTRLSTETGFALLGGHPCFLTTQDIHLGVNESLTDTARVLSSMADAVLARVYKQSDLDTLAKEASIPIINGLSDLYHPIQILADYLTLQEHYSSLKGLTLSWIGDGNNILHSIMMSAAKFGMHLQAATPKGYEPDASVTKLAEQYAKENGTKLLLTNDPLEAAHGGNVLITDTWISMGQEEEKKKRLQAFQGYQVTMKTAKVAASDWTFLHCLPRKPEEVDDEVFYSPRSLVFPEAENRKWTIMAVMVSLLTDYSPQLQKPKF
active: [5] -2.16
inactive: [1] -0.11 | [2] 0.131 | [3] -0.028 | [4] -0.38

NFAT5 isoform 4 (UniProt O94916)
inactive: [1] -0.208 | [2] 0.11

NUP98 (UniProt P52948)
inactive: [1] -0.018 | [2] -0.03 | [3] 0.037 | [4] 0.052 | [5] -0.003

NNMT (UniProt P40261)
UniProt P40261, sequence (P40261 whole entry, looked up): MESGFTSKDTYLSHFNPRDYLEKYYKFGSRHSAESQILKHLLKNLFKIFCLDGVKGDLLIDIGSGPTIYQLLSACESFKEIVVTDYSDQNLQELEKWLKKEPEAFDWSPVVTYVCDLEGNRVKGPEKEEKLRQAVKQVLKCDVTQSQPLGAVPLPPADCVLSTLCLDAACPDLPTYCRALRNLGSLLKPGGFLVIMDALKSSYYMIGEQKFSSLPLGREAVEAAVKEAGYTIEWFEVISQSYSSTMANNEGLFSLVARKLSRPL
inactive: [1] 0.003 | [2] 0.05 | [3] 0.027 | [4] -0.011 | [5] -0.027

MRPS31 (UniProt Q92665)
inactive: [1] -0.019 | [2] -0.048 | [3] 0.046 | [4] 0.014 | [5] 0.014
